A selection: hits, their analogues and other compounds. The true share with any hit is near 6.8%.
SW480 rereplic = DNA re-replication induction in SW480 cells; SW480 DNA re-replication, Hoechst DNA content imaging, 48 h; 1.8% of 340,000 active; Potency, µM (titrated, usually from 46.1 µM), inactives show top-dose re-replication activation, actives largely listed as activators; note: % of control where 0% means no effect; nearly all actives have a fitted effect of over 55% in size
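First, 250 cells per well were seeded. Next, compound or vehicle (23 nL) was pinned in, plates sat 48 hr at 37 C. Finally Hoechst was added for 40 min before fluorescence scanning.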
PINK1 modulator = PINK1 expression modulation; Potency, µM (top dose mostly 76.6 µM), for the others: at the top dose activation (PINK1 increase), hits mostly activators; AID 624263; 0.2% of 410,000 active; PINK1 immunofluorescence, high-content cytometry, 24 h; active = well fitted activation curve with a large enough effect; inconclusive = small, poorly fitted or top-dose-only effect; cell line not stated here; note: % of control where 0% means no effect; nearly all actives have a fitted effect of over 65% in size
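Measures PINK1 amount and localization on or inside mitochondria by immunofluorescence. Stable cells get compounds at 5 concentrations for 24 hours before fixation and staining; CCCP controls included.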
KB-V1 MDR tox = kills drug-selected multidrug resistant KB-V1 cells | 3.4% of 400,000 active | Potency, µM (series often up to 46.1 µM), usual class: cytotoxic | AID 1347076 | KB-V1 MDR cells viability, CellTiter-Glo, 72 h; note: % is set by controls: 0 for no effect and ±100 for the full control effect; nearly all actives have a fitted effect of over 60% in size
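KB-V1 cells (P-gp-expressing MDR subline of KB-3-1) in phenol-red-free DMEM with 10% FBS were exposed to library compounds over a concentration series for 72 h at 37 degrees C. Viability read by CellTiter-Glo luminescence; concentration-effect curves fitted after normalization.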
MCF10A rerep = DNA re-replication induction in MCF 10a cells | MCF 10A DNA re-replication, Hoechst nuclear intensity, 48 h | Potency, µM (titrated, usually from 46.1 µM), for inactives: at the top dose activity, positive = re-replication, actives largely listed as activators | 2.9% of 350,000 active; note: % of control where 0% means no effect; nearly all actives have a fitted effect of over 50% in size
KB-3-1 cytotox = KB-3-1 parental cell cytotoxicity. KB-3-1 viability, CellTiter-Glo ATP luminescence, 72 h. Potency, µM (titrated, usually from 46.1 µM), usual class: cytotoxic. 1.4% of 400,000 active. AID 1347075; note: % is set by controls: 0 for no effect and ±100 for the full control effect; nearly all actives have a fitted effect of over 60% in size
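Multi-concentration cytotoxicity screen in KB-3-1 cells grown in DMEM lacking phenol red with 10% FBS. After 72 h at 37 °C with compound, ATP-dependent luminescence was recorded.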
PTAP TSG101 blk = blocks PTAP/TSG101 interaction to inhibit HIV-1 budding; 340,000 tested, under 10 active; Fluorescence polarization, FITC-PTAP peptide / Tsg101 binding; AID 493005; Potency, µM (titrated, usually from 115 µM), for inactives: at the highest dose activity change, negative = inhibition, actives largely listed as inhibitors; Q99816; active = well fitted inhibition curve with a large enough effect in the main read-out, with a control signal flat, not every such curve was filed as active; inconclusive = small, poorly fitted or top-dose-only effect, or effect the other way, or a change in a side signal; inactive = no such curve, though single readings can be large or run the other way; note: % of control where 0% means no effect
Target sequence (Q99816 whole entry, looked up): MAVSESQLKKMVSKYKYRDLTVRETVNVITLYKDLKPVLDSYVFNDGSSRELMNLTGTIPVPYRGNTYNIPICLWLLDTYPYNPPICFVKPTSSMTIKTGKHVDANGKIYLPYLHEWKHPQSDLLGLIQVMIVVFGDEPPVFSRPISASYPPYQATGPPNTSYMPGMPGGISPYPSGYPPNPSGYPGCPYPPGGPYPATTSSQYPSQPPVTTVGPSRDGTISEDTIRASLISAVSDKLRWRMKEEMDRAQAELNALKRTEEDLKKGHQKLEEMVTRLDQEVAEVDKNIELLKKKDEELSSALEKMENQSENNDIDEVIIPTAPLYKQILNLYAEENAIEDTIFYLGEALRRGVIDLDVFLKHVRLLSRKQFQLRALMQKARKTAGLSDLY
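FP read-out: FITC-PTAP peptide, 50 nM final, binding Tsg101 binding domain, 10 uM final; 20 min, r.t.; 10 mM HEPES pH 7.5, 0.15 M NaCl, 0.01% Tween 20, 3 mM EDTA, 0.1 mM TCEP.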
The depositor's hits bear a star; i = inactive; ? = inconclusive; · = no result shown; ! = not active in a repeat; [ ] = dose if it differs, or a comment. Unless noted, calls come from the whole dose curve; as a rule, active = well fitted curve in the direction sought with a large enough effect; inconclusive = small, poorly fitted or top-dose-only effect, or another doubt; inactive = no such curve, though single readings can be large; an effect the other way counts as inactive or inconclusive. Potency is the fitted concentration of half-maximal effect.

SMILES | SW480 rereplic | PINK1 modulator | KB-V1 MDR tox | MCF10A rerep | KB-3-1 cytotox | PTAP TSG101 blk
Cc1cc(-c2ccc(S(=O)(=O)Nc3cccc(C(F)(F)F)c3)s2)on1 | · | 18% | i | · | i | ·
O=C(NCCCN1CCOCC1)c1cc2c([nH]c3ccccc32)c(-c2cccc(Br)c2)n1 | 16% | 2% | ? | 4.6µM* | ? | -3%
COc1cccc(CN2CCC(n3cc(C(=O)NC4CCCC4)nn3)CC2)c1O | · | 0% | · | · | · | ·
Cc1ccc(Cl)cc1NS(=O)(=O)c1cc2c(cc1Cl)CCC(=O)N2 | · | · | i | · | i | ·
COc1ccc(NC(=O)c2ccccc2NS(=O)(=O)c2ccc(CNC(C)=O)cc2)c(OC)c1 | -41% | 6% | i | 5.2µM* | ? | 0%
C=CCN(CC=C)S(=O)(=O)c1ccc(NC(=S)NC(=O)c2ccco2)cc1 | 1% | -1% | 13µM* | 6% | ? | -2%
COc1ccc2c(CNCCc3ccccc3OC)c(C(=O)O)n(Cc3ccc(F)cc3Cl)c2c1 | · | 5% | i | · | 21µM* | ·
CCCCCCCCN1C(=O)[C@H](CC(=O)NCCc2ccccc2OC)C[C@@]2(C(=O)OCC)CCCC=C12 | · | ? | 21µM* | · | i | ·
O=C(O)c1cc(-c2ccc3c(c2)OCO3)nc2ccccc12 | -3% | 5% | i | 10% | i | -6%
CCc1ccc2nc(SCC(=O)N3CC(=O)Nc4ccccc43)c(C#N)cc2c1 | ? | 1% | 6.5µM* | 8.2µM* | 5.2µM* | -2%
O=S(=O)(c1ccc(F)cc1)N1CCCC1 | -22% | -2% | i | 4% | i | -1%
CC(=O)c1ccc(NC(=O)Nc2nnc(-c3ccncc3)s2)cc1 | · | · | i | · | i | ·
CCCOc1cccc(-c2nnc(NC(=O)c3ccco3)s2)c1 | 8% | 10% | ? | 8.2µM* | ? | -5%
O=C(N/C=C/c1ccccc1)c1cccc([S+](=O)([O-])Nc2ccccc2F)c1 | · | · | ? | · | i | ·
COc1cc(C(=O)ON=C2C=C(C)C(=O)C(C)=C2)cc(OC)c1OC | ? | 24% | i | ? | i | -3%
COc1ccc(-c2cc(C)no2)cc1S(=O)(=O)Nc1c(C)cc(C)cc1C | · | 7% | i | · | i | ·
COCCNC(=O)CSc1nc2ccc(N3CCOCC3)cc2c(=O)n1CCc1ccccc1 | -11% | 5%[38.3 µM] | i | 26% | i | 0%
CN(C)CCNC(=O)c1ccc(-n2c(-c3ccccc3)cc3c2CCCC3)cc1 | · | 0% | · | · | · | ·
Cc1ccc(Cl)cc1NC1=C/C(=N\S(=O)(=O)c2cccs2)c2ccccc2C1=O | 2.9µM* | -2% | 9.2µM*! | 0.65µM* | 3.3µM*! | -1%
CCCCN(CC)CCNC(=O)C1CCN(c2nnc(C)c3c(C)n(-c4ccc(C)cc4)nc23)CC1 | · | 4% | · | · | · | ·
C[C@@H]1OC(OC2CC[C@@]3(C)C(CC[C@@]4(C)C3CC=C3C5CC(C)(C)CC[C@]5(C(=O)OC5OCC(O)[C@@H](O)[C@@H]5OC5O[C@@H](C)[C@H](O[C@H]6OC(CO)C(O)C(O)C6O)C(O)C5O)C(O)C[C@@]34C)C2(C)C)C(O)C(O)[C@H]1OC1OCC(O)C(O)[C@H]1O (stereo partly drawn) | · | -2% | · | · | · | ·
Cc1onc(-c2ccccc2)c1-c1nnc(CN2CCN(S(=O)(=O)c3ccccc3F)CC2)o1 | -6% | 0% | 3.3µM* | -6% | ? | 0%
CCC(C(=O)Nc1ccc(C(C)=O)cc1)n1c(C)c2cnn(-c3ccccc3)c(=O)c2c1C (stereo not drawn) | · | 1% | i | · | i | ·
Cc1ccn2c(=O)c(C(=O)NC(C)c3ccccc3)c(O)nc2c1 (stereo not drawn) | · | 1% | · | · | · | ·
CCCC(=O)NC(c1ccc(OC)cc1)c1c(O)ccc2ccccc12 (stereo not drawn) | 21µM* | 15% | ? | 3.7µM* | ? | -5%
SMILES | SW480 rereplic | PINK1 modulator | KB-V1 MDR tox | MCF10A rerep | KB-3-1 cytotox | PTAP TSG101 blk
CCC(=O)Nc1ccc(C)cc1-c1nc2ccccc2n(C(C)C(=O)Nc2ccccc2CC)c1=O (stereo not drawn) | · | 1% | i | · | i | ·
c1ccc(CSc2nnc(-c3ccccc3)c(-c3ccccc3)n2)cc1 | ? | 2% | 18µM* | 8.2µM* | i | -1%
Cc1ccc(N(C)S(=O)(=O)c2cccc(C(=O)N(C)Cc3cnn(-c4ccccc4)c3)c2)cc1 | ? | -2% | 5.8µM* | 21µM* | i | 8%
Cc1ccc(-c2nn(-c3ccccc3)cc2C=C2C(=O)CC(C)(C)CC2=O)cc1 | -8%[9.22 µM] | -1% | 18µM* | ? | ? | -6%
COC(=O)c1cn(C(=O)c2ccc(C)cc2C)c2ccccc12 | 8.2µM* | 28% | i | 4.6µM* | ? | -6%
O=C/C(=C\Nc1ccc(S(=O)(=O)CCO)cc1)c1nc2cc(Cl)ccc2o1 | ? | 0% | i | 23µM* | i | -3%
O=C(O)CCC(=O)N1CCN(c2nc(-c3ccccc3)c3cc(Br)ccc3n2)CC1 | ? | 1% | i | 23µM* | i | -5%
Cc1ccc(NC(=O)CN2C(=O)C(c3ccc(C)cc3)=NC23CCCCCC3)cc1 | · | -1% | · | · | · | ·
CC1=C(C(=O)Nc2ccc(Cl)cc2)C(c2ccc(C(F)(F)F)cc2)n2nnnc2N1 (stereo not drawn) | · | 1% | i | · | i | ·
CCN(CC)CCOc1ccc(/C(=C(/Cl)c2ccccc2)c2ccccc2)cc1 | -6% | 0% | ? | 4.1µM*! | ? | 0%
CCCCc1ccc(NC(=O)Nc2cc(C)nn2C)cc1 | 5% | 4% | i | ? | 6.5µM* | -5%
COC(=O)c1cc(NC(=O)c2nn(C)c3c2CSc2ccccc2-3)cc(C(=O)OC)c1 | · | 4% | · | · | · | ·
COc1ccccc1-c1cc(C(=O)N/N=C/c2cccs2)c2ccccc2n1 | 7% | 0% | i | 14µM* | ? | -6%
CN(CC(=O)Nc1c(Cl)cccc1Cl)C(=O)c1ccccc1-c1nc2ccccc2s1 | 3% | -2% | 8.2µM* | 4% | i | -4%
COC(=O)[C@@H]1CCCN1C(=O)c1c(OC)cc(=O)n2c1CCN(Cc1ccc(C)o1)CC2 | · | 0% | · | · | · | ·
COC(=O)c1cc(OC)c(OC)cc1NCC(=O)Nc1ccc(C)cc1 | -51% | 1% | 23µM* | 2% | i | -1%
CCC1C/C(=C\c2cc(OC)c(OC)cc2OC)C(=O)/C(=C/c2cc(OC)c(OC)cc2OC)C1 (stereo not drawn) | 18µM* | -3% | i | 4.6µM* | ? | 9%
O=C(N/N=C/c1cccc2ccccc12)c1ccncc1 | -3% | 1% | ? | -6% | i | 1%
Cc1cccc(NC(=O)CN(C)S(=O)(=O)c2ccc(Cl)cc2)n1 | -7% | 4%[38.3 µM] | 16µM* | -2% | i | -12%
Cc1csc(C(C#N)C(=O)c2cc3ccccc3o2)n1 (stereo not drawn) | 9% | ? | 21µM* | 19% | ? | -5%
CCCCCCNC(=O)Nc1nnc(-c2ccncc2)s1 | · | · | i | · | ? | ·
Cc1ccc(C)c(Cn2c3ccccc3c3cnn(CC(=O)NC4CCC(C)CC4)c(=O)c32)c1 (stereo not drawn) | · | 2% | i | · | i | ·
CCOC(=O)c1ccc(NC(=O)c2ccc3c(c2)NC(=O)c2ccccc2S3)cc1 | · | 2% | ? | · | i | ·

Source: PubChem
